# Screening results (PubChem)
# DRD3 agonist = agonists of human D3 dopamine receptor; hit rate 0.58% among 410,000; D3R DiscoveRx beta-arrestin cells, luminescence, 90 min; max activation, %; P35462; in the data active = max activation above about 30%
# Target sequence (P35462 whole entry, looked up): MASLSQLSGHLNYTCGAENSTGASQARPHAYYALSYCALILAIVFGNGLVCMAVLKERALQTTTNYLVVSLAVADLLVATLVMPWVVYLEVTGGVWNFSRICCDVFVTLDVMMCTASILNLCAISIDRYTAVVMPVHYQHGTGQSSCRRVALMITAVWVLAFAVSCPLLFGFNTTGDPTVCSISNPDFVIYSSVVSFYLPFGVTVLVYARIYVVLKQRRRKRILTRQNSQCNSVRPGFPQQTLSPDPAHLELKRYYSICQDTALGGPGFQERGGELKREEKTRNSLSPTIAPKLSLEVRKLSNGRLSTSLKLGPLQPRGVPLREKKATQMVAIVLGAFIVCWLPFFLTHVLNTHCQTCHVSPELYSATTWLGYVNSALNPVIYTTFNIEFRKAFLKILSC
#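 Agonist mode: compounds and dopamine controls were applied to plated cells for 90 min at 37 degrees C after an overnight attachment at 1500 cells/well. Luminescent read-out followed 30 - 60 minutes at room temperature with DiscoveRx detection reagent.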
# D3 antag = D3 dopamine receptor (human) antagonism. D3R cells, DiscoveRx beta-arrestin luminescence, antagonist mode; hits give low values. max response, negative = inhibition, %. hit rate 2.5% among 360,000; in the data active = max response below about -50%; inconclusive = no clear call, values can overlap the other calls
#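 Cells plated overnight at 1500 cells/well, then exposed to library compounds with dopamine controls for 90 minutes at 37 degrees C. DiscoveRx reagent added for 30–60 minutes at room temperature; luminescence read, quantitative HTS format.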
# D1 antag = human D1 dopamine receptor antagonism | HEK293 TREx D1 cells, calcium flux, dopamine EC80; hits give low values | activity change, negative = inhibition, % at 10 µM | hit rate 3.2% among 360,000 | AID 504652; in the data active = activity change below about -30%
#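 HEK293 T-REx cells expressing inducible, force-coupled D1 receptor; no-wash Ca dye, 30–90 min RT. Cmpd → 180 s read at 1 Hz → EC80 DA → 180 s read.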
# D1 potentiator = human D1 dopamine receptor positive modulation. P21728. HEK293 TREx D1 cells, calcium flux, dopamine EC20 potentiation. potentiation, % at 10 µM. hit rate 0.036% among 360,000; in the data active = potentiation above about 30%
# D1 ag = agonists of human D1 dopamine receptor. HEK293 T-REx D1 cells, calcium flux, agonist mode. activation, % at 2 µM. P21728. hit rate 1% among 360,000; in the data active = activation above about 30%
#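 Agonism was scored from calcium flux recorded over 180 s (1 read/s) after pintool compound addition, following a 10-cycle baseline. Cells were inducible force-coupled HEK293 TREx D1, plated overnight at 30 C and loaded with no-wash calcium dye.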
# Hits are given with their value; n = inactive; u = inconclusive; x = no result shown; ! = not active in a repeat. Compounds with a hit are over-represented: about 6.1% of the library has one in this group of screens.
SMILES,DRD3 agonist,D3 antag,D1 antag,D1 potentiator,D1 ag
O=C(C1CCN(S(=O)(=O)Cc2ccccc2)CC1)N1CCN(c2ncccn2)CC1,n,n,n,n,n
CCOc1cc(S(=O)(=O)NCc2cccs2)ccc1Cl,n,n,-37,n,n
CCc1nnc(NS(=O)(=O)c2ccc(NC(=O)/C=C/C(=O)O)cc2)s1,n,-62,n,n,n
CCOc1ccc(OCC(=O)NCCS(=O)(=O)N2CCN(c3ccccc3F)CC2)cc1,n,x,n,n,n
O=c1cc(N2CCCCC2)nc2n1CCCS2,35,n,n,n,n
Cc1ccc(C)c(CSc2nc(-c3ccccc3F)nc3c2Cc2c(CO)cnc(C)c2O3)c1,n,x,n,n,n
Cc1ccc2cc(CN(CC3CCCO3)C(=S)NCc3ccco3)c(=O)[nH]c2c1C (stereo unspecified),n,n,n,n,n
CCN(CC)CCCn1c2c(c(SCC(=O)Nc3nccs3)nc1=O)CCC2,n,n,-56,n,n
Cn1c(=O)[nH]c(=O)c2c1nc(SCCN1CCCCC1)n2CCCc1ccccc1,n,-68,n,n,n
COc1cc(/C=C2/SC(=S)N(CCC(=O)Nc3ccccc3)C2=O)cc(OC)c1OC,n,n,n,n,n
Cc1ccc(/C=N/n2c(-c3cccc(Cl)c3)n[nH]c2=S)o1,n,n,-34.8,n,n
COC(=O)CCCNC(=O)c1ccc(OS(=O)(=O)c2cc([N+](=O)[O-])ccc2C)cc1,n,n,n,n,62.8
CO/N=C(/C(=O)N[C@@H]1C(=O)N2C(C(=O)[O-])=C(C[n+]3ccn4ncccc43)CS[C@H]12)c1nsc(N)n1,n,x,x,x,x
O=C(NCCCNCc1ccccc1)c1ccccn1,n,-66!,n,n,n
O=C(NC1CCCC1)c1ccc2c(=O)n(Cc3ccccc3)c(SCc3ccc([N+](=O)[O-])cc3)nc2c1,n,x,n,n,n
C/C(=N\OCC(=O)OCC(=O)N(Cc1ccccc1)C(C)(C)C)c1ccc2c(c1)OCO2,n,n,-36,n,n
Cc1cc2n(n1)CCC(=O)N2Cc1ccc(C(=O)Nc2ccc(F)cc2F)cc1,n,x,n,n,n
COc1ccc(CN2CCc3ccccc3C2)c(OC)c1,n,-65,n,n,n
Cc1ccc(CNC(=O)c2cccnc2Sc2cccc(Cl)c2)cc1,n,n,n,n,46
O=c1[nH]c(=O)n(Cc2ccco2)c2c1C(C(F)(F)F)(C(F)(F)F)N=C(CCC1CCCCC1)N2,n,n,n,n,n
O=C(NC1CCN(CCc2c[nH]c3ccccc23)CC1)c1ccccc1,n,-103,-83,n,67
CC(C)(C)OC(=O)Cc1nnc(-c2cc3ccccc3[nH]2)s1,x,x,n,n,n
O=C1/C(=C\c2ccc(O)c(O)c2)SC(=S)N1Cc1ccccc1,n,u,n,n,78
COc1ccc(C2=CC(=O)CC(c3ccc(OC)cc3)C2)cc1 (stereo unspecified),n,n,n,n,n
Cc1cc2c(s1)c1cnn(Cc3ccccc3Cl)c(=O)c1n2C,x,x,n,n,n
SMILES,DRD3 agonist,D3 antag,D1 antag,D1 potentiator,D1 ag
O=c1c2ccccc2nc2n1CC/C2=C/N1CCN(c2cccc(C(F)(F)F)c2)CC1,n,-91,n,n,n
O=C(NC1CCN(Cc2ccccc2)CC1)C12CC3CC(CC(C3)C1)C2,n,-88,n,n,n
CCOC(=O)N1CCC(NC(=O)c2cc3c(-c4cccc(OC)c4)nn(C)c3s2)CC1,n,n,-43,n,n
O=C1C2=C(Nc3ccccc3SC2c2ccccc2C(F)(F)F)c2ccccc21 (stereo unspecified),n,x,n,n,n
CN(C)c1c2ccccc2nc2c(F)c(F)c(F)c(F)c12,n,n,n,n,n
CN(C)c1ccc(C(CNS(=O)(=O)c2ccc(Cl)cc2)N2CCCC2)cc1 (stereo unspecified),n,x,n,n,n
O=C(CSc1nc2c(c(=O)[nH]1)CCCC2)Nc1ccc(Br)cc1,n,x,n,n,n
CCN1CCN(c2oc(COc3ccc(-c4ccccc4)cc3)nc2C#N)CC1,n,-80,n,n,n
O=C(NC1CCN(Cc2ccccc2)CC1)c1ccccc1OCc1ccccc1,n,-99,n,n,n
COc1ccc(Oc2cc(C)c3ccccc3n2)cc1,30,n,n,n,n
CCOc1ccc(NC(=O)c2cc(S(=O)(=O)N3CCc4ccccc43)ccc2F)cc1,n,x,n,n,n
COc1cc(NC(=O)c2cccc(Cl)c2Cl)ccc1NC(=O)c1cc2ccccc2o1,n,x,n,n,n
COC(=O)c1ccc(NC(=O)n2ncc3c(C)cccc32)cc1,n,x,-70,n,n
O=c1c(-c2nc3ccccc3s2)cccn1Cc1ccc(Cl)cc1,56.3,n,x,x,x
COc1ccc(C(=O)NCc2nnc(SCC(=O)NCc3ccco3)o2)cc1OC,n,n,-41,n,n
O=C(CSc1cn(CC(=O)N2CCCC2)c2ccccc12)Nc1cc(C(F)(F)F)ccc1Cl,n,x,n,n,n
CC(C)c1cc(C(=O)NC(C)c2ccccc2)no1 (stereo unspecified),n,x,n,n,n
Cn1c(SCc2ccc(F)cc2)nc2ccc(C(=O)NCc3cccc(Cl)c3)cc21,n,x,n,n,n
Cn1c(CN2CCN(C(=O)c3ccccc3Cl)CC2)nc2cc([N+](=O)[O-])ccc21,n,n,-77.0,n,n
Nc1nc2ccc(Oc3ccccc3)cc2s1,n,n,n,n,n
CN(C)S(=O)(=O)N(CC(=O)Nc1cccc(F)c1)c1ccccc1,n,n,n,n,n
OCc1ccccc1OCCOc1ccc(Cl)c2cccnc12,n,n,n,n,n
Cc1ccc2nc(/C(C#N)=C/c3cccc(Br)c3)[nH]c2c1,n,x,n,n,n
CCC(C)NC(=O)c1cnn(-c2ccc(Cl)cc2)c1C1CCN(C(=O)OC(C)(C)C)CC1 (stereo unspecified),n,x,n,n,n
CCN1C(=O)/C(=C/C=C2/Sc3ccccc3N2CCO)SC1=S,n,n,n,n,32.1
SMILES,DRD3 agonist,D3 antag,D1 antag,D1 potentiator,D1 ag
O=C(CCN1CCN(c2ccccc2)CC1)Nc1ccc(OCc2ccccc2)cc1,35,n,n,n,n
O=C(C(O)c1ccc(Br)cc1)N1CCC(Nc2ccc3[nH]ncc3c2)CC1 (stereo unspecified),n,-81,x,x,x
CCS(=O)(=O)N1CCc2cc(C(=O)NCCc3ccc(OC)c(OC)c3)ccc21,n,x,n,n,n
O=C(CN1C(=O)/C(=C\c2cccc(Cl)c2)Sc2ccccc21)NCCCN1CCOCC1,n,u,-84,n,53
CCN(CC)S(=O)(=O)c1ccc(C(=O)NNC(=O)C2COc3ccccc3O2)cc1 (stereo unspecified),n,n,x,x,x
OC(COc1ccc2cc(Br)ccc2c1)CN1CCCC1 (stereo unspecified),n,n,-66,n,68
